Test results from article PMC7862700, “An all-to-all approach to the identification of sequence-specific readers for epigenetic DNA modifications on cytosine”.

Key:
Test in all cases: DAPPL (digital affinity profiling via proximity ligation, sequencing); 10 mM Tris-HCl pH 7.5, 50 mM NaCl, 1 mM DTT, 4% glycerol, room temperature, 30 min; GST-TFs on glutathione beads, 16-mer random dsDNA library, 0.1% formaldehyde crosslink after washing; high values mean tight binding
FLI1 = biological target: T1, FLI1 (Homo sapiens, UniProt Q01543 1-452); conditions: protein: recombinant; tags: N-terminal GST; dsDNA, one strand shown
T1 sequence: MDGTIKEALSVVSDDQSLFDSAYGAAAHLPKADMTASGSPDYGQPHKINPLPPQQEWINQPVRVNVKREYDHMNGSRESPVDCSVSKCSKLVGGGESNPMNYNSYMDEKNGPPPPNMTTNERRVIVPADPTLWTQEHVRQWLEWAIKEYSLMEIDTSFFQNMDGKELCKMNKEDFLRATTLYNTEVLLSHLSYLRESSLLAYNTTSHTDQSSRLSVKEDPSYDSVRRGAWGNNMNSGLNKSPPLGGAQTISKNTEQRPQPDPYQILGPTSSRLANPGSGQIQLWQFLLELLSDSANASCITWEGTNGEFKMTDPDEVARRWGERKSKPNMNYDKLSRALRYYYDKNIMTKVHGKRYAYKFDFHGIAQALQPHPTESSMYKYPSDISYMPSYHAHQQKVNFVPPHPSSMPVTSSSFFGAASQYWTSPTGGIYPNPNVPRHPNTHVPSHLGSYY
Method in brief: (§1)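 GST fusions of human transcription factors were expressed in yeast and captured with glutathione beads. Once given DNA barcodes and pooled alongside a tag-only sample, they were incubated for 30 min at room temperature with 200 nmole of a random double-stranded 16-mer DNA library in Tris/NaCl/DTT/glycerol buffer, then washed, crosslinked (0.1% formaldehyde), proximity-ligated, PCR-amplified and sequenced on an Illumina NextSeq500. The binding signal of each hexamer is its read frequency for a factor divided by its frequency for the tag-only sample.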

ELK1 = biological target: T2, ELK1 (Homo sapiens, UniProt P19419 1-428); conditions: protein: recombinant; tags: N-terminal GST; dsDNA, one strand shown
T2 sequence: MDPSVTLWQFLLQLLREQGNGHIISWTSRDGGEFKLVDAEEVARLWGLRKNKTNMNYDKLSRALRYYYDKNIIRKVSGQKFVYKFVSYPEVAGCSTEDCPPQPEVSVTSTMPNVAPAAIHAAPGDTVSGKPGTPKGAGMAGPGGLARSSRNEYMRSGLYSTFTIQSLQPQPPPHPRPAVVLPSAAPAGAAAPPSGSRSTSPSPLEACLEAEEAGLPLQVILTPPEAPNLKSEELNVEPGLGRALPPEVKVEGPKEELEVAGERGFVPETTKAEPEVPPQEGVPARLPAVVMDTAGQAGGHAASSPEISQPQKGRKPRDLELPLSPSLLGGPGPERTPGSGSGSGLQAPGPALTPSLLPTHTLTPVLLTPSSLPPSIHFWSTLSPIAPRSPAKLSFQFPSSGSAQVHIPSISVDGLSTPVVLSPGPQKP
Method in brief: as §1

GABPA = biological target: T3, GABPA (Homo sapiens, UniProt Q06546 1-454); conditions: protein: recombinant; tags: N-terminal GST; dsDNA, one strand shown
T3 sequence: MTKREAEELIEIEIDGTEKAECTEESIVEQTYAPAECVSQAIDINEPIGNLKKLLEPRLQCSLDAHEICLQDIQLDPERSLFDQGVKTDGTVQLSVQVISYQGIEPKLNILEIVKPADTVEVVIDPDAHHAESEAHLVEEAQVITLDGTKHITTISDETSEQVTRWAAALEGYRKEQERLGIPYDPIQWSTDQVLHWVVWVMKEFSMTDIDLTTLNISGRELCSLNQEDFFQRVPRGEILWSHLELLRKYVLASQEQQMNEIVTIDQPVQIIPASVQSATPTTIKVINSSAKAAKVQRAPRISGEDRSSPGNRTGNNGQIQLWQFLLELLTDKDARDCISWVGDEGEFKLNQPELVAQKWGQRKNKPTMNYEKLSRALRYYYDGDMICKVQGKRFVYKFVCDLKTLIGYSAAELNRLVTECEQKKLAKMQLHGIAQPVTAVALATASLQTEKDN
Method in brief: as §1

ERG = biological target: T4, ERG (Homo sapiens, UniProt P11308 1-479); conditions: protein: recombinant; tags: N-terminal GST; dsDNA, one strand shown
T4 sequence: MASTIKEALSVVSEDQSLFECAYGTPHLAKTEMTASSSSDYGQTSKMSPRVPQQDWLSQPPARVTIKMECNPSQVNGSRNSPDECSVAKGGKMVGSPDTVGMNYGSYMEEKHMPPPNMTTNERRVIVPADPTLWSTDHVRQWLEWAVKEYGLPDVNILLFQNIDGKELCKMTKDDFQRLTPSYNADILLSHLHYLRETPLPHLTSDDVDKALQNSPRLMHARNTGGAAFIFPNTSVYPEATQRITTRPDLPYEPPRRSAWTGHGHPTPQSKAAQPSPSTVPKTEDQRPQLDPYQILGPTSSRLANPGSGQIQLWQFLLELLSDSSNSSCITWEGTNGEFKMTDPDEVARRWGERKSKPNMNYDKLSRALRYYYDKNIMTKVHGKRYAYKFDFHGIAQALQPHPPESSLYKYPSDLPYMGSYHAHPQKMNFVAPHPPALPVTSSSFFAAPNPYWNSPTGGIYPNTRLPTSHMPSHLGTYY
Method in brief: as §1

ELF1 = ELF1 (Homo sapiens, UniProt P32519 1-619); conditions: protein: recombinant; tags: N-terminal GST; dsDNA, one strand shown
Method in brief: as §1

EHF = biological target: T5, EHF (Homo sapiens, UniProt Q9NZC4 1-300); conditions: protein: recombinant; tags: N-terminal GST; dsDNA, one strand shown
T5 sequence: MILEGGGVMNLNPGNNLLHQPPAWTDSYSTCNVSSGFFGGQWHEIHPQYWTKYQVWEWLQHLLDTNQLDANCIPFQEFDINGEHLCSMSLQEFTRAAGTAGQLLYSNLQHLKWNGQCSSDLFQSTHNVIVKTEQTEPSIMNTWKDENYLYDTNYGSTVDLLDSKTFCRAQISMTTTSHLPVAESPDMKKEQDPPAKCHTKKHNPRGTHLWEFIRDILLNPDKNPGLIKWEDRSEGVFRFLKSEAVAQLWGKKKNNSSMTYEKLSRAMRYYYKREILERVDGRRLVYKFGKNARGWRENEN
Method in brief: as §1

SPI1 = SPI1 (Homo sapiens, UniProt P17947 1-270); conditions: protein: recombinant; tags: N-terminal GST; dsDNA, one strand shown
Method in brief: as §1

SPIB = SPIB (Homo sapiens, UniProt Q01892 1-262); conditions: protein: recombinant; tags: N-terminal GST; dsDNA, one strand shown
Method in brief: as §1

ELK3 = biological target: T6, ELK3 (Homo sapiens, UniProt P41970 1-407); conditions: protein: recombinant; tags: N-terminal GST; dsDNA, one strand shown
T6 sequence: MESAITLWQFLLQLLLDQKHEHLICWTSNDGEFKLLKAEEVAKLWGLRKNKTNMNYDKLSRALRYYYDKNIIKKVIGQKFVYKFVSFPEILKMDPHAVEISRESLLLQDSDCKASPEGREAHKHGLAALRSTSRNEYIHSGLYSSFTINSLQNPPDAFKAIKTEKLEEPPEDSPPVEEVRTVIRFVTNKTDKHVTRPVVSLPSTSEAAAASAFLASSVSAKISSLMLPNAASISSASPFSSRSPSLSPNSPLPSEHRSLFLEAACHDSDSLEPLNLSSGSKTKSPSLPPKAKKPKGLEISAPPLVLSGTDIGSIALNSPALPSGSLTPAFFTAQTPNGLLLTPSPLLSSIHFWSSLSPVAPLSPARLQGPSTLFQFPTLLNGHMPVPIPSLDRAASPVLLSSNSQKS
Method in brief: as §1

FEV = biological target: T7, FEV (Homo sapiens, UniProt Q99581 1-238); conditions: protein: recombinant; tags: N-terminal GST; dsDNA, one strand shown
T7 sequence: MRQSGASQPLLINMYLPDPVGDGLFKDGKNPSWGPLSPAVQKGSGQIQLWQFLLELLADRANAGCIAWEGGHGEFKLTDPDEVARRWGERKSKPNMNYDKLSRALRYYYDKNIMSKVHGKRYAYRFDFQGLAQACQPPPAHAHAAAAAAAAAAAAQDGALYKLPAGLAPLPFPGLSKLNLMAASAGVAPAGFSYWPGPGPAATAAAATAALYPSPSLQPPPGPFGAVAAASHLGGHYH
Method in brief: as §1

ETV5 = ETV5 (Homo sapiens, UniProt P41161 1-510); conditions: protein: recombinant; tags: N-terminal GST; dsDNA, one strand shown
Method in brief: as §1

HSF1 = HSF1 (Homo sapiens, UniProt Q00613 1-529); conditions: protein: recombinant; tags: N-terminal GST; chain copies: 3; dsDNA, one strand shown
Method in brief: as §1

SPIC = biological target: T8, SPIC (Homo sapiens, UniProt Q8N5J4 1-248); conditions: protein: recombinant; tags: N-terminal GST; dsDNA, one strand shown
T8 sequence: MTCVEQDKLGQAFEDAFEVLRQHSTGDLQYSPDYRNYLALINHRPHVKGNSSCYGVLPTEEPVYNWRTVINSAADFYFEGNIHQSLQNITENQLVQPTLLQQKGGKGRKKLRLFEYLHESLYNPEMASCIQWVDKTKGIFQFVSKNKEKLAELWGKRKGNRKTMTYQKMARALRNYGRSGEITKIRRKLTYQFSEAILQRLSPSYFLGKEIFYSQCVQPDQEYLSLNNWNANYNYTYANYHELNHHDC
Method in brief: as §1

ELF4 = ELF4 (Homo sapiens, UniProt Q99607 1-663); conditions: protein: recombinant; tags: N-terminal GST; dsDNA, one strand shown
Method in brief: as §1

ELK4 = biological target: T9, ELK4 (Homo sapiens, UniProt P28324-2 1-405); conditions: protein: recombinant; tags: N-terminal GST; dsDNA, one strand shown
T9 sequence: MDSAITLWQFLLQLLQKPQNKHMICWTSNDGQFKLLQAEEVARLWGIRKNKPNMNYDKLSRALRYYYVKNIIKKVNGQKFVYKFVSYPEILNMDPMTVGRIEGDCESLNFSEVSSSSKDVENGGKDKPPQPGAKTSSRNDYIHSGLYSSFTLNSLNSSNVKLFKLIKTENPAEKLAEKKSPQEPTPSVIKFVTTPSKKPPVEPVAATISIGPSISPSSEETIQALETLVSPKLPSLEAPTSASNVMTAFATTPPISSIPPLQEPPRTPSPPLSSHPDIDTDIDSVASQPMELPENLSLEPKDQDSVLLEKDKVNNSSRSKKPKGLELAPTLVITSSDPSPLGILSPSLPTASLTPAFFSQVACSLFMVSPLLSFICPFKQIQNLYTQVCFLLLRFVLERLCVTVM
Method in brief: as §1

ETV2 = biological target: T10, ETV2 (Homo sapiens, UniProt O00321 1-342); conditions: protein: recombinant; tags: N-terminal GST; dsDNA, one strand shown
T10 sequence: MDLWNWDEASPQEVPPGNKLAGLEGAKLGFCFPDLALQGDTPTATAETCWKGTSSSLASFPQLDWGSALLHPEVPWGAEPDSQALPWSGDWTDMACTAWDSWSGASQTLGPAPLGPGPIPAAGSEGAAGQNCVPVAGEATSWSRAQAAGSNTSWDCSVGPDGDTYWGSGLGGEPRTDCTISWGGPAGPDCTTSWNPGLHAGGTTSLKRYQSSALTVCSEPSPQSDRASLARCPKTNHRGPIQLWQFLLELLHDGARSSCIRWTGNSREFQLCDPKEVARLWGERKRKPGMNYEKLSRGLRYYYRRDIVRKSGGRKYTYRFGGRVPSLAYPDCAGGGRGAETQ
Method in brief: as §1

ELF3 = biological target: T11, ELF3 (Homo sapiens, UniProt P78545 1-371); conditions: protein: recombinant; tags: N-terminal GST; dsDNA, one strand shown
T11 sequence: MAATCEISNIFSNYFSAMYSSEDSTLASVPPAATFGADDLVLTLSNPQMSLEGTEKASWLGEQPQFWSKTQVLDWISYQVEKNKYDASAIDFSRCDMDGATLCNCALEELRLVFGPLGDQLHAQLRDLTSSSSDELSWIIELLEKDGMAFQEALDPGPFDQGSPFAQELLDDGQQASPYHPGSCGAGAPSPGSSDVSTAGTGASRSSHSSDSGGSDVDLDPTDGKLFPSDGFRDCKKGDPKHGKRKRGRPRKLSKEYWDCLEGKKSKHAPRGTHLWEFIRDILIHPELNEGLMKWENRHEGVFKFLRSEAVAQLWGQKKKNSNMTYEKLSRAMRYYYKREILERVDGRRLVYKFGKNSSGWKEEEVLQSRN
Method in brief: as §1

CRX = CRX (Homo sapiens, UniProt O43186 1-299); conditions: protein: recombinant; tags: N-terminal GST; dsDNA, one strand shown
Method in brief: as §1

ETV1 = ETV1 (Homo sapiens, UniProt P50549 1-477); conditions: protein: recombinant; tags: N-terminal GST; dsDNA, one strand shown
Method in brief: as §1

Chain of ELF4 (Q99607 whole entry): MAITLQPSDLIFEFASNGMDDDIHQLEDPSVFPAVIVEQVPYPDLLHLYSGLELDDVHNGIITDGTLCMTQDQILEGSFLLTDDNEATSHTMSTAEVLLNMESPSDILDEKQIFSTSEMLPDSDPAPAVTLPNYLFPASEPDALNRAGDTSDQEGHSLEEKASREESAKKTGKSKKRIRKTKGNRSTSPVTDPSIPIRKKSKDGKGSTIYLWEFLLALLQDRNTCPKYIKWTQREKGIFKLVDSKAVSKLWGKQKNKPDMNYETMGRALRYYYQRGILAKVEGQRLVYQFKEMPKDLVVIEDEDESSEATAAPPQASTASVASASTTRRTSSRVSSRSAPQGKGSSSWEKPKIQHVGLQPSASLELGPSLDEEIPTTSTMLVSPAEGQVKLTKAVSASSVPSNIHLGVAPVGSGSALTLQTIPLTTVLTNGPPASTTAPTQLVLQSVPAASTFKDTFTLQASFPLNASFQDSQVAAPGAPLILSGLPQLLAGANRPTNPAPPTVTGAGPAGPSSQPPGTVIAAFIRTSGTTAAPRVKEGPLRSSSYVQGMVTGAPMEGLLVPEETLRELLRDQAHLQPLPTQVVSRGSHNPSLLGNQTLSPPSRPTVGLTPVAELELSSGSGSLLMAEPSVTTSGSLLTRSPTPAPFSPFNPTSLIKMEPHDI
Chain of ETV1 (P50549 whole entry): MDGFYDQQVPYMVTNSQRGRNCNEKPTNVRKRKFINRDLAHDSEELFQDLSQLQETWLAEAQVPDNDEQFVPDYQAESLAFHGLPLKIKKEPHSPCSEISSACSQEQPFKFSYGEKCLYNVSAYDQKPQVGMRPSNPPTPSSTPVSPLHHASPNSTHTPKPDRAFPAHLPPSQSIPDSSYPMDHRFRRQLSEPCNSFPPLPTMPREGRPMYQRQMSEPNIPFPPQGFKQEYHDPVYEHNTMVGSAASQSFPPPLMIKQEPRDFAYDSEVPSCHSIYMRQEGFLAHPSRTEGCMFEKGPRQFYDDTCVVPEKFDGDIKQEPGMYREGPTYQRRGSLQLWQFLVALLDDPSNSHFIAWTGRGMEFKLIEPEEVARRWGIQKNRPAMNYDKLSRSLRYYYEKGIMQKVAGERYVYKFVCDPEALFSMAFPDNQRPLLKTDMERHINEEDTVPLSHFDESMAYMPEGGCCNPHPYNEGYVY
Chain of CRX (O43186 whole entry): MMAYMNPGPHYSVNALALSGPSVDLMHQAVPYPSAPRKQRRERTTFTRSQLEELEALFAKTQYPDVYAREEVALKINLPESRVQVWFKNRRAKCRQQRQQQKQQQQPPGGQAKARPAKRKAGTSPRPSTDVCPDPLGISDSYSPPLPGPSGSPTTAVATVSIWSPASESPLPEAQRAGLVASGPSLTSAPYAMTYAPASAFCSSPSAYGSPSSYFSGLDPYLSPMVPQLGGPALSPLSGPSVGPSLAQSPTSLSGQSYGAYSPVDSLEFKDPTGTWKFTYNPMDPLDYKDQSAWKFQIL
Chain of SPIB (Q01892 whole entry): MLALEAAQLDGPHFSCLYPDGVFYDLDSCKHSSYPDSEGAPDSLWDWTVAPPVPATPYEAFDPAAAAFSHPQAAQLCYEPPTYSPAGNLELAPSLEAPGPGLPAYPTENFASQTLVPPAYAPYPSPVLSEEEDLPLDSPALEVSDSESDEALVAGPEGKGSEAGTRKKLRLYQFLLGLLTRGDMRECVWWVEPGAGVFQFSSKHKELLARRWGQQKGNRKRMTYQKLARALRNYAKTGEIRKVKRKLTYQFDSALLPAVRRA
Chain of ETV5 (P41161 whole entry): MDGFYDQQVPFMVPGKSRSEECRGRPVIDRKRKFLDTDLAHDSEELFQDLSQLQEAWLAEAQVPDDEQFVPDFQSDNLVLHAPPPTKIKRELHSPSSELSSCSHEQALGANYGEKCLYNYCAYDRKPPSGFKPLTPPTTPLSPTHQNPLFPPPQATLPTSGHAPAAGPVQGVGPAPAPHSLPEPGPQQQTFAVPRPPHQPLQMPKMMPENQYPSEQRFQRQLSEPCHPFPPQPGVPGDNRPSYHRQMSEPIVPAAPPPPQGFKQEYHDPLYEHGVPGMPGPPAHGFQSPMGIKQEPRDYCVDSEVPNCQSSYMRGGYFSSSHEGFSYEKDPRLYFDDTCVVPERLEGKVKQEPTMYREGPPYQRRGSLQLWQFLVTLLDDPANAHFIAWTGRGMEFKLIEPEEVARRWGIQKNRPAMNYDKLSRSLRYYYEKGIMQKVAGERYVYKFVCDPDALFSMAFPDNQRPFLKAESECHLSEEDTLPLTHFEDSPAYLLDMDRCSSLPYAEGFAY
Chain of ELF1 (P32519 whole entry): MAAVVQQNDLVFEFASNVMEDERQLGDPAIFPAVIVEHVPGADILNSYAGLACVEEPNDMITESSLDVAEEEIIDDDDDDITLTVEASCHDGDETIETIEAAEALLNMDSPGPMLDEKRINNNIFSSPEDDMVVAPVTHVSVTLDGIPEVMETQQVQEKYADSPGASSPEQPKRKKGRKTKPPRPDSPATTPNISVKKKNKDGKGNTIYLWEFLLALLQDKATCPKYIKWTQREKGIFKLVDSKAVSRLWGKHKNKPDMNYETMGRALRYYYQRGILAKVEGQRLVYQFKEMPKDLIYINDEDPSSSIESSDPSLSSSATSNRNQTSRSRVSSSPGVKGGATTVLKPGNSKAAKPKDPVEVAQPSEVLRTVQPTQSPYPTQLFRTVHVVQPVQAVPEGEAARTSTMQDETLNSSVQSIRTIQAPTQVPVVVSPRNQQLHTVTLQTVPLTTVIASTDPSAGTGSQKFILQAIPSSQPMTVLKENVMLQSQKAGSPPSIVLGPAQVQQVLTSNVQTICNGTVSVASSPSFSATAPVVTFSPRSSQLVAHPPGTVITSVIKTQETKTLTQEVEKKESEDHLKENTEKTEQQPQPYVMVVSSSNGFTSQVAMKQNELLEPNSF
Chain of HSF1 (Q00613 whole entry): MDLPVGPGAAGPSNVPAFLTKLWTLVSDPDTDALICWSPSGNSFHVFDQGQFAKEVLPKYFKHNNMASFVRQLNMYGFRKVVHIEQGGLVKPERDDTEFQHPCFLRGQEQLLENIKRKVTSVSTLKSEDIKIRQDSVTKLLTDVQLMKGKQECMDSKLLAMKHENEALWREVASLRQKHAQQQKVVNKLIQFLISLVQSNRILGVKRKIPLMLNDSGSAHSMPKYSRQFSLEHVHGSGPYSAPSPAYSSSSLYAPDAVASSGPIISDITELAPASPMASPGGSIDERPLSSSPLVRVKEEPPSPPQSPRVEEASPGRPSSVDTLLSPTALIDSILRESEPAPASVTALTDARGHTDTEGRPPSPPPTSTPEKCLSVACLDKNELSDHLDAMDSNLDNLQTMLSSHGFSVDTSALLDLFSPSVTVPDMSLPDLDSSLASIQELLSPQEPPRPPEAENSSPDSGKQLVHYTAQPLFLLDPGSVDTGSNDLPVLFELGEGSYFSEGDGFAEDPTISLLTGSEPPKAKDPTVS

Which results are given for TTATAT?
binding signal (FLI1): 1.26 fold enrichment (6-mer frequency, TF over GST control); binding signal (ELK1): 1.42 fold enrichment (6-mer frequency, TF over GST control); binding signal (GABPA): 1.39 fold enrichment (6-mer frequency, TF over GST control); binding signal (ERG): 1.4 fold enrichment (6-mer frequency, TF over GST control); binding signal (ELF1): 1.34 fold enrichment (6-mer frequency, TF over GST control); binding signal (EHF): 1.41 fold enrichment (6-mer frequency, TF over GST control); binding signal (SPI1): 1.32 fold enrichment (6-mer frequency, TF over GST control); binding signal (SPIB): 1.51 fold enrichment (6-mer frequency, TF over GST control); binding signal (ELK3): 1.18 fold enrichment (6-mer frequency, TF over GST control); binding signal (FEV): 1.33 fold enrichment (6-mer frequency, TF over GST control); binding signal (ETV5): 1.26 fold enrichment (6-mer frequency, TF over GST control); binding signal (HSF1): 1.76 fold enrichment (6-mer frequency, TF over GST control); binding signal (SPIC): 1.44 fold enrichment (6-mer frequency, TF over GST control); binding signal (ELF4): 1.34 fold enrichment (6-mer frequency, TF over GST control); binding signal (ELK4): 1.45 fold enrichment (6-mer frequency, TF over GST control); binding signal (ETV2): 1.46 fold enrichment (6-mer frequency, TF over GST control); binding signal (ELF3): 1.44 fold enrichment (6-mer frequency, TF over GST control); binding signal (CRX): 2.47 fold enrichment (6-mer frequency, TF over GST control); binding signal (ETV1): 1.34 fold enrichment (6-mer frequency, TF over GST control)
